# Screens: PubChem, several laboratories
# BioA inh: blocks M. tuberculosis BioA enzyme activity. 360,000 tested, 0.096% active. purified M. tuberculosis BioA enzyme, plate reader. inhibition, % at 9.99 µM; in the data active = inhibition above about 40%; inconclusive = no clear call, values can overlap the other calls
# GDH-TPI inh: inhibits GDH-TPI coupling enzymes, artifact for Mtb FBA screen; 360,000 tested, 1.2% active; inhibition, % at 4.8 µM; GDH-TPI coupled enzyme counterscreen, NADH absorbance; in the data active = inhibition above about 30%;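 note: 0% = DMSO wells and 100% = wells lacking the enzyme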
# Rv3671c protease: inhibits the M. tuberculosis serine protease Rv3671c; 320,000 tested, 0.048% active; AID 2606; inhibition, % at 5.96 µM; P9WHR9; in the data active = inhibition above about 38%;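 note: extracellular domain of Rv3671c used as enzyme; 0% = enzyme with DMSO and 100% = no enzyme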
# Target sequence (P9WHR9 whole entry, looked up, the tested form may be a part): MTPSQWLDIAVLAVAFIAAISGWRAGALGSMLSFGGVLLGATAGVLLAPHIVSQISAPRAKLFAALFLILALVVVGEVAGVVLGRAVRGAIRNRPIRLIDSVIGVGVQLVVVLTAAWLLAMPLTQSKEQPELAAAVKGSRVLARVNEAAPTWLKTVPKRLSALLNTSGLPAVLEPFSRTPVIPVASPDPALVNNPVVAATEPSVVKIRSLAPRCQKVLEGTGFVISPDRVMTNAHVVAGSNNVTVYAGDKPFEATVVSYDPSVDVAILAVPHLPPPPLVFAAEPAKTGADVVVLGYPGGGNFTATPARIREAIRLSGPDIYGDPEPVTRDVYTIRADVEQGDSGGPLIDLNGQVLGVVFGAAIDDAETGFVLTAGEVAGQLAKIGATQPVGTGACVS
# FadD28 FP inh: inhibitors of Mycobacterium tuberculosis FadD28 bisubstrate binding. FadD28 bisubstrate probe binding, fluorescence polarization. inhibition, % at 12.5 µM. 360,000 tested, 0.22% active; in the data active = inhibition above about 8.5%, passing the limit was not always enough; inconclusive = no clear call, values can overlap the other calls
# Mtb FBA inh: inhibitors of M. tuberculosis fructose-bisphosphate aldolase; inhibition, % at 1 µM; purified M. tuberculosis FBA, fluorescence read-out; AID 588726; P9WQA3; 360,000 tested, 2.3% active; in the data active = inhibition above about 27%;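 note: 0% = vehicle and 100% = reference inhibitor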
# * marks the source's active call; other numbers are inactive results; ? = inconclusive; nt = no result shown; + = active, no number. This is a sample that favours compounds with a hit; in the whole collection about 3% have one here.
SMILES,BioA inh,GDH-TPI inh,Rv3671c protease,FadD28 FP inh,Mtb FBA inh
Cc1cc(OCC(=O)NC(Cc2ccc(Cl)cc2)C(=O)O)c2c3c(c(=O)oc2c1)CCC3 (stereo unspecified),0,9,-2,-7,72*
Cc1cccc(N2CN=c3s/c(=C\c4ccncc4)c(=O)n3C2)c1,-1,7,nt,-1,2
O=C(N[C@H]1CC[C@@H](CCNS(=O)(=O)c2ccc(F)cc2)O[C@H]1CO)C1CCCC1,4,nt,nt,nt,nt
CCOc1ccc(NC(=O)NCC2CCN(c3ccc(OC)cc3)C2)cc1 (stereo unspecified),-1,33*,-7,1,5
CC(=O)c1sc(=S)n(-c2ccccc2)c1C,0,68*,-2,0,2
CC1OC(Oc2ccc3ccc(=O)oc3c2-c2c(O)ccc3cc(Oc4ccc5ccc(=O)oc5c4)c(=O)oc23)C(O)C(O)C1O (stereo unspecified),1,45*,-1,0,3
O=C(O)c1cccc(-c2nc3ccccc3[nH]2)c1,0,7,8,-4,112*
COc1ccccc1N1C(=O)S/C(=C\c2ccc(C)s2)C1=O,-2,34*,-1,2,2
Oc1cc(O)cc(-c2cc3ccc(O)cc3o2)c1,3,0,5,7,177*
CCOC(=O)CSc1nc2sc3c(c2c(=O)n1C1CCCCC1)CCN(C)C3,4,39*,-1,-4,20
COc1ccc(N/C=C2\CCOC2=O)cc1,29,56*,-1,-2,-3
COc1cc2ccc(=O)oc2cc1O,-2,20,-4,1,+
Cn1c(O)c(C=NCCN2CCOCC2)c(=O)[nH]c1=S,-2,18,1,1,2
COCCn1c(N)c(C#N)c2nc3ccccc3nc21,-1,9,-24,-4,115*
COc1ccc(NC(=O)N(C)C[C@@H]2Oc3ccc(NC(=O)Nc4cccc5ccccc45)cc3CC(=O)N([C@H](C)CO)C[C@H]2C)cc1,-6,nt,nt,nt,nt
Cc1cccc(NC(=O)N2CCN(Cc3ccccc3)CC2)c1,1,-5,4,-3,0
O=S(=O)(Nc1ccc(N2CCOCC2)cc1)c1cccs1,1,6,4,0,-1
CN(C)CCCNc1oc(-c2cccc(Cl)c2)nc1C#N,6,1,-4,-2,174*
O=C(O)CCn1c2ccccc2c2nc3ccccc3nc21,1,31*,0,-2,-1
C[C@@H]1CN([C@@H](C)CO)C(=O)c2cc(NC(=O)Nc3ccc4c(c3)OCO4)ccc2O[C@@H]1CN(C)S(=O)(=O)c1cccs1,0,nt,nt,nt,nt
CCOc1cccc(/C=N/Nc2nc(N3CCCC3)nc(N3CCCC3)n2)c1O,-2,5,11,0,-2
O=C(NNc1c2ccccc2nc2ccccc12)c1ccc(Cl)cc1,-3,10,-2,1,18
Cc1cc(=O)oc2c3c(cc(OCC(=O)NCCC(=O)O)c12)OC(C)(C)CC3,2,25,nt,-1,+
COc1ccccc1NC(=O)N[C@@H]1CC[C@@H](CCNS(=O)(=O)c2ccc(F)cc2)O[C@H]1CO,-3,nt,nt,nt,nt
Cc1c(CC(=O)N2C[C@H]3C[C@@H](C2)c2cccc(=O)n2C3)c(=O)oc2c(C)c(O)ccc12,-1,11,-8,-4,+
SMILES,BioA inh,GDH-TPI inh,Rv3671c protease,FadD28 FP inh,Mtb FBA inh
CNC[C@H]1Oc2ccc(NC(=O)c3ccncc3)cc2CC(=O)N([C@H](C)CO)C[C@H]1C,1,nt,nt,nt,nt
Cc1cc(C(F)(F)F)c2c(n1)sc1c(O)cc(=O)[nH]c12,-1,16,-10,0,-1
Cc1c(C(=O)Nc2ccc3c(c2)OCCO3)sc2ncnc(N3CCCCC3C)c12 (stereo unspecified),0,31*,-33,-1,1
Cc1ccc(S(=O)(=O)Nc2ccc3c(c2)C(=O)N([C@@H](C)CO)C[C@@H](C)[C@H](CN(C)C(=O)CCC(F)(F)F)OCCCC[C@H](C)O3)cc1,0,nt,nt,nt,nt
C[C@@H]1CN([C@H](C)CO)C(=O)c2cc(-c3ccncc3)cnc2O[C@H]1CN(C)Cc1cccnc1,1,nt,nt,nt,nt
N=c1c(C(=O)NCC2CCCO2)cc2c(=O)n3ccccc3nc2n1C1CCCCC1 (stereo unspecified),-7,1,-2,0,+
CCOc1cc(/C=N/Nc2nc(N3CCCC3)nc(N3CCCC3)n2)ccc1O,-1,36*,9,-2,1
O=C(N/N=C/c1cc([N+](=O)[O-])ccc1O)C12CC3CC(CC(C3)C1)C2,nt,-1,6,-3,-1
Cc1cccc(C(=O)N2N=C(c3ccc(NS(C)(=O)=O)cc3)CC2c2cccs2)c1 (stereo unspecified),1,12,-9,-4,1
Cc1ccc(-c2nc3ccccc3n2C)o1,-2,1,-8,-3,22
Cc1cncc(NCc2cccc(Cl)c2)n1,0,4,nt,-4,118*
CN(C(=O)CN1C(=O)S/C(=C\c2ccccc2Cl)C1=O)C1CCS(=O)(=O)C1 (stereo unspecified),0,18,7,-1,-1
CCc1cccc2c(C(=O)COC(=O)/C=C/c3ccc(O)c(OC)c3)c[nH]c12,-4,16,-41,35*,1
Cc1c(NCc2nc3ccccc3[nH]2)c(=O)n(-c2ccccc2)n1C,13,40*,7,-4,-2
COc1ccc(-c2n[nH]c(=S)n2-c2cc(OC)ccc2OC)cc1,-1,0,5,-1,1
COc1cc(/C=N\N=C2/SC(CC(=O)O)C(=O)N2c2ccc(O)cc2)ccc1O (stereo unspecified),nt,32*,-6,0,1
Cc1cc(NCC2CCCO2)n2c(nc3ccccc32)c1C#N (stereo unspecified),0,8,1,0,+
O=C(Cc1ccccc1)Nc1ccc2oc(-c3cccnc3)nc2c1,2,4,-3,-2,112*
Cc1cc(C)c2nc(-c3ccccn3)cc(C(=O)Nn3cnnc3)c2c1,nt,7,0,-2,4
c1ccc(-c2nc(-c3ccco3)n3ccccc23)cc1,-1,13,-17,1,5
COc1ccc(-c2cn(CC[C@@H]3CC[C@H](NC(=O)Cc4ccccn4)[C@H](CO)O3)nn2)cc1,0,nt,nt,nt,nt
CC(C)(C)c1nnc(N/N=C/c2ccccc2O)n(N)c1=O,-1,36*,-4,0,0
CCOP(=O)(OCC)c1nc(-c2ccccc2Cl)oc1N1CCOCC1,1,-6,-6,-4,5
CCC(=O)N(C)C[C@@H]1Oc2cc(C#CC3(O)CCCC3)ccc2S(=O)(=O)N([C@H](C)CO)C[C@@H]1C,1,nt,nt,nt,nt
Cn1c(-c2ccsc2)c(-c2cccs2)c2cc(-c3ccc4[nH]ccc4c3)ccc21,0,29,4,-2,6
SMILES,BioA inh,GDH-TPI inh,Rv3671c protease,FadD28 FP inh,Mtb FBA inh
CO[C@H]1CC[C@H]2CCN(C)C(=O)C[C@@H](c3ccccc3)CN(C)C(=O)c3cc(C#N)ccc3OC[C@H]1O2,0,nt,nt,nt,nt
COCCNC(=S)N/N=C(\C)c1ccccc1O,0,31*,-1,1,1
CC=Cc1ccc2n(c1=O)C[C@H]1[C@H](CO)[C@@H](C(=O)NCc3ccccc3)[C@@H]2N1CC (mixture of isomers),0,nt,nt,nt,nt
COCCCn1c(N)c(C(=O)OCCOC)c2nc3ccccc3nc21,-1,14,-17,-1,+
COc1ccc(C(=O)Nc2nnc(S(=O)(=O)N3CCC(C)CC3)s2)cc1OC,1,46*,-1,-2,4
C[C@H]1CN([C@@H](C)CO)C(=O)c2cc(C#CCC3CCCC3)cnc2O[C@H]1CN(C)C(=O)c1cnccn1,1,nt,nt,nt,nt
CO[C@H]1CN(C)C(=O)c2ccc(NC(=O)C3CCC3)cc2OC[C@H](C)N(Cc2ccncc2)C[C@H]1C,-3,nt,nt,nt,nt
